Only some compounds are listed: those with a hit (about 0.37% of all), similar ones and a draw of the others.
Rab2A wt mod = changes GTP binding to wildtype dog Rab2A, up or down. actives 0.19% (n = 190,000). AID 760. GTP binding activity, % at 10 µM. GST-Rab2 wt beads, Bodipy-GTP binding, flow cytometry. P61105;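 active = GTP binding activity at least 20 points away from 100%, either lowered or raised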;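 also: 0% = beads with excess unlabeled GTP and 100% = no-compound control corrected for plate trend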
Rac1 act GTP bind = human Rac1 activated mutant GTP binding change; actives 0.11% (n = 190,000); AID 764; percent activity (GTP binding), % at 10 µM; GST-Rac1 activated beads, fluorescent GTP binding, flow cytometry; actives lie on both sides; 100% means binding = to untreated wells; P63000;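 active = GTP binding at least 20 percentage points away from the 100% baseline, in either direction, so actives lie on both sides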
HRas wt GTP = modulators of GTP binding to human HRas wildtype | P01112 | GST-Ras wt beads, Bodipy-FL-GTP binding, flow cytometry; actives lie on both sides | GTP binding activity, % at 10 µM | actives 0.14% (n = 190,000) | AID 759;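 active = GTP binding activity at least 20% away from the 100% baseline, either lowered as inhibitor or raised as activator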;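 also: 0% = unlabeled GTP competition control and 100% = no-compound control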
Target sequence (P01112 whole entry, looked up): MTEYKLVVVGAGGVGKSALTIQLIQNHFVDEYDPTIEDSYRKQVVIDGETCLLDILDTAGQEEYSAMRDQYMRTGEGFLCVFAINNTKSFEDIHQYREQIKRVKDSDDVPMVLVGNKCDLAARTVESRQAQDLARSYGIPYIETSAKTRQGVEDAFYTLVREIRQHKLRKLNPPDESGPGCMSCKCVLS
Rab7 wt GTP bind = modulators of GTP binding to dog Rab7 wildtype GTPase | GST-Rab7 beads, fluorescent GTP binding, flow cytometry; actives lie on both sides; untreated = 100%, excess cold GTP = 0% | GTP binding activity (percent of control), % at 10 µM | actives 0.055% (n = 190,000) | AID 758;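 active = fluorescent GTP binding to Rab7 beads changed by at least 20 points from the 100% baseline, either direction, mostly lower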;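 also: median green fluorescence of bound Bodipy-FL-GTP per Rab7 bead population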
Cdc42 wt = modulators (inhibitors or activators) of GTP binding to human Cdc42 wildtype; GST-Cdc42 beads, Bodipy-GTP binding, flow cytometry; actives lie on both sides; P60953; actives 0.2% (n = 190,000); AID 761; percent activity (GTP binding), % at 10 µM;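 active = percent activity GTP binding at least 20 points away from the 100% baseline, either down as inhibitor or up as activator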;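 also: median bead fluorescence of bound Bodipy-FL-GTP at 100 nM; 0% = excess unlabeled GTP control and 100% = no compound control; below 100% means less GTP binding so inhibitor and above means activator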
Target sequence (P60953 whole entry, looked up): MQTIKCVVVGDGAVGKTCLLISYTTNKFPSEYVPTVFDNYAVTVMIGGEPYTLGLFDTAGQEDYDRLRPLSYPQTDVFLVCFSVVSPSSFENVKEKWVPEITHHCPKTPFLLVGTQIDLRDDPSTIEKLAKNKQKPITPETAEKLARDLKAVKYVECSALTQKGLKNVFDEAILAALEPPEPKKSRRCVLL
Rac1 wt modul = alters GTP binding to wildtype human Rac1. GTP binding activity (% of control), % at 10 µM. actives 0.27% (n = 190,000). AID 757. P63000. GST-Rac1 beads, fluorescent GTP binding, flow cytometry; actives lie on both sides; 0 = cold GTP competed, 100 = untreated;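 active = GTP binding activity at least 20 points away from the 100% control level, either lower or higher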
The depositor's hits bear a star; . = not tested or not shown; [ ] = dose if it differs, or a comment.

SMILES	Rab2A wt mod	Rac1 act GTP bind	HRas wt GTP	Rab7 wt GTP bind	Cdc42 wt	Rac1 wt modul
O=C(C#Cc1ccccc1)c1cccc([N+](=O)[O-])c1	83.0	71.0*	87.0	91.0	74.0*	84.0
CCOc1cc(/C=N/NC(=O)c2cc(-c3cccnc3)nc3ccccc23)ccc1O	83.0	88.0	86.0	99.0	83.0	78.0*
COc1cc(NC(=O)c2cccs2)c(OC)cc1NC(=O)CCC(=O)Nc1cccc2ncccc12	71.0*	81.0	73.0*	81.0	74.0*	67.0*
COC(=O)Nc1ccc(S(=O)(=O)N2c3ccccc3CCC2C)cc1 (configuration not stated)	98.0	97.0	96.0	94.0	100.0	99.0
CCN1CCN(c2nc3c(c(=O)n(C)c(=O)n3C)n2Cc2cccc3ccccc23)CC1	111.0	101.0	108.0	102.0	116.0	120.0*[activator]
COc1cc2c(cc1OC)-c1cc(NCc3ccccn3)nc(=O)n1CC2	80.0	84.0	79.0*	87.0	79.0*	83.0
Nc1[nH]n2c(=O)c3c(nc2c1N=Nc1ccc(Cl)cc1)CCCC3	81.0	84.0	86.0	89.0	86.0	74.0*
CC1CCN(CCOc2ccc(OCc3ccccc3)cc2)CC1	102.0	101.0	100.0	97.0	102.0	103.0
O=C(O)C1CSC(CCc2ccccc2)N1 (configuration not stated)	110.0	112.0	109.0	111.0	114.0	123.0*[activator]
Cn1c(CN2CCCC(C(=O)c3ccc4c(c3)OCO4)C2)nc2ccccc21 (configuration not stated)	94.0	93.0	94.0	95.0	93.0	94.0
NS(=O)(=O)c1ccc(Nc2nc(-c3ccc(F)cc3)cs2)cc1	95.0	96.0	97.0	100.0	102.0	96.0
O=C(Nc1ccccc1C(F)(F)F)N1CCN(c2ccccn2)CC1	95.0	97.0	95.0	99.0	97.0	97.0
COc1cccc2c(SCC(=O)N/N=C/c3ccc(O)c(O)c3)cc(C)nc12	75.0*	84.0	79.0*	89.0	71.0*	65.0*
CCOC(=O)c1ccc(NC(=O)c2c(NC(=O)CCC(=O)O)sc3c2CCCCC3)cc1	92.0	89.0	93.0	100.0	89.0	90.0
COCCCn1c(=S)[nH]c2c(sc3ccccc32)c1=O	96.0	90.0	94.0	97.0	93.0	94.0
O=C(COc1ccccc1)Nc1ccc(Cl)cc1Cl	99.0	96.0	98.0	104.0	97.0	98.0
CCOc1cc(/C=N/Nc2nncc(-c3ccccc3)n2)ccc1O	85.0	87.0	83.0	87.0	84.0	74.0*
Cc1cc(C)n(C(=O)CNC(=O)C2COc3ccccc3O2)n1 (configuration not stated)	100.0	97.0	99.0	96.0	102.0	104.0
CCOC(=O)N1CCN(C(=O)CSCc2ccccc2Cl)CC1	100.0	101.0	99.0	98.0	99.0	102.0
Cc1cccn2cc(-c3ccc(Cl)cc3)nc12	93.0	93.0	91.0	93.0	91.0	93.0
Cc1ccc(NC(=O)CSCC(=O)NCCc2ccccn2)c(C)c1	101.0	96.0	98.0	105.0	99.0	98.0
COc1cc2c(cc1OC)-c1cc(NC3CCCCCCC3)nc(=O)n1CC2	80.0	88.0	77.0*	91.0	77.0*	89.0
CCn1cc(C(=O)O)c(=O)c2cc(F)c(N/N=C/c3ccccc3)cc21	83.0	88.0	84.0	89.0	89.0	76.0*
CCOc1ccccc1C(=O)Nc1cccc(-c2ccc3nncn3n2)c1	75.0*	88.0	78.0*	92.0	73.0*	73.0*
Cn1c(C(=O)OCC(=O)NCc2ccco2)cc2sccc21	100.0	99.0	99.0	98.0	101.0	105.0
SMILES	Rab2A wt mod	Rac1 act GTP bind	HRas wt GTP	Rab7 wt GTP bind	Cdc42 wt	Rac1 wt modul
COc1cc(/C=N/Nc2ccc(F)cc2F)cc(OC)c1OC	97.0	97.0	99.0	99.0	98.0	101.0
COc1ccc(CN2C(=O)/C(=C/c3ccc(-c4ccc(Cl)c(C(=O)O)c4)o3)SC2=S)cc1	79.0*	76.0*	73.0*	84.0	75.0*	76.0*
Cc1ccc(-n2c3nc(=O)[nH]c(=O)c-3cc3cc([N+](=O)[O-])ccc32)cc1	82.0	80.0	82.0	87.0	80.0	77.0*
O=C(CN1CCN(CCOCCO)CC1)N1c2ccccc2Sc2ccc(Cl)cc21	102.0	103.0	103.0	102.0	112.0	120.0*[activator]
O=C(NCCc1c[nH]c2ccccc12)c1cccc(S(=O)(=O)Nc2ccccc2Cl)c1	79.0*	89.0	83.0	88.0	93.0	80.0
CC(=O)Nc1ccc(-c2ccc3nnc(C)n3n2)cc1	93.0	92.0	92.0	95.0	92.0	90.0
CCCc1cc(N2CCN(C(=O)c3ccco3)CC2)n2c(nc3ccccc32)c1C#N	79.0*	85.0	81.0	84.0	87.0	84.0
COc1ccccc1C(=O)N=Nc1c(O)[nH]c2ccc([N+](=O)[O-])cc12	51.0*	66.0*	53.0*	66.0*	51.0*	45.0*
CC(C)(C)C(=O)n1nc(-c2ccccc2)oc1=O	95.0	97.0	96.0	95.0	98.0	99.0
Cc1ccc(OCc2ccc(Br)cc2)c([N+](=O)[O-])n1	97.0	92.0	96.0	96.0	95.0	97.0
CCOC(=O)c1nc(NCc2cccnc2)c2ccccc2n1	95.0	97.0	96.0	95.0	97.0	99.0
CCC(/C=C1\Sc2ccc(OC)cc2N1CCO)=C\c1sc2ccc(OC)cc2[n+]1CCO	80.0	89.0	78.0*	90.0	82.0	87.0
C=CCN1C(=NC(=O)CCCC(=O)O)SC2CS(=O)(=O)CC21 (configuration not stated)	99.0	99.0	97.0	76.0*	104.0	100.0
CC(=O)c1ccc(NC(=S)NNC(=O)c2ccncc2)cc1	102.0	98.0	100.0	104.0	101.0	103.0
CCc1nnc(NC(=O)/C=C/c2cccs2)s1	95.0	96.0	96.0	95.0	95.0	99.0
CCCCCCCCSc1nnc2[nH]c(=O)cc(N)n12	.	.	84.0	.	69.0*	.
CCOc1ccc(C(C(=O)NC2CCCC2)N(CCCO)C(=O)c2ccc(-c3ccccc3)[nH]2)cc1 (configuration not stated)	92.0	89.0	91.0	97.0	90.0	90.0
O=C(OCc1nnc(-c2ccccc2)o1)c1ccc(Cl)cc1	91.0	91.0	92.0	92.0	93.0	91.0

Source: PubChem (NMMLSC)
